The source of these data is PubChem BioAssay (NCI).

SMILES strings stand for the structures. About 83,000 compounds went through this panel and 20% of them were active in at least one assay; those are over-represented in the sample as a whole.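 Compound tested at a single concentration for 48 hours in 96-well plates; a percent growth value below 10 was scored as active.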 Calls of active or inactive are those of the source.

The test relates to MDA-MB-468 breast. The test can be described thus: NCI-60 one-dose screen, 48 h (100 = growth as untreated, 0 = no growth, -100 = all killed). The conditions noted are these: 10 µM unless noted.
Turning to `O=C(/C=C/CN1CCOCC1)Nc1cc2c(Nc3ccc(F)c(Cl)c3F)ncnc2cc1OCCOC(F)F`, the growth is -17.6% (active).

`Cc1cnc(C(=O)NNc2nc3sc4c(c3c(=O)n2C)C(C)CCC4)cn1` (stereo not drawn): the growth was -28% (active).

For the compound `CSc1nc2c(c(=O)n1C)C1(C(=O)N(Cc3ccccc3)c3ccccc31)c1c(nc(SC)n(C)c1=O)N2`, the growth was 86% (inactive).

For the compound `Nc1nc(-c2ccccc2)c(CCCOc2ccc(NC(=O)CBr)cc2)c(=O)[nH]1`, the growth is 104% (inactive).

Consider `O=C(Nc1ccccc1C(=O)N/N=C(\c1ccccc1)c1ccccn1)c1ccccc1`, for which the growth was -19.4% (active).

As for `O=C1NC(=O)C(Cc2ccc(OCc3ccc(-c4ccc(Cl)cc4Cl)cc3)cc2)S1` (stereo not drawn), the growth is 14.3% (inactive).

As for `CCCCNc1ccc(-c2ccc(NCCCC)cc2)cc1`, the growth was 29.9% (inactive).

`COC(=O)[C@]12CCC(C)(C)C[C@H]1[C@H]1/C(=N/OCCc3nn[nH]n3)C[C@@H]3[C@@]4(C)CC[C@H](OC(C)=O)C(C)(C)[C@@H]4CC[C@@]3(C)[C@]1(C)CC2`: the growth is 17.3% (inactive).

`COc1ccc(C(c2cc(OC)c(OC)c(OC)c2)N2CCN(Cc3ccccc3)CC2)cc1` (stereo not drawn): the growth was 53% (inactive).

In the case of `CC(C)OCC1CO1` (stereo not drawn), the growth was 108% (inactive).

Consider `COc1ccc2c(c1)C(=O)c1c-2c(=O)n(CCCCCCC(=O)NO)c2ccccc12`, for which the growth is 6.84% (active).

As to `COC(=O)[C@@]12CC=C(C)[C@]3(C[C@H](c4ccoc4)OC3=O)[C@H]1C=C[C@@H](O)[C@@]2(O)C(=O)OC`, the growth was 121% (inactive).

Take `O=S(=O)(NCCCNc1nccc(-n2ccc3cccnc32)n1)c1cccc(C(F)(F)F)c1`: the growth is 108% (inactive).
